# Screening results: PubChem BioAssay, National Center for Advancing Translational Sciences (NCATS)
# PLK1 PBD inh = PLK1 (human) polo-box domain binding inhibition. 2.8% of 360,000 active. P53350. Potency, µM, for the others: max response, negative = inhibition, usual class: inhibitors. Plk1 PBD binding of FITC phosphopeptide, fluorescence polarization; note: series mostly up to about 57 µM; nearly all actives have a fitted effect of over 65% in size
# VDR inhibitor = vitamin D3 receptor (human) inhibition; VDR-SRC2-3 peptide fluorescence polarization, 2 h; Potency, µM, without a hit: max response, negative = inhibition, actives largely listed as inhibitors; 0.93% of 400,000 active
#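 Signal is fluorescence polarization, reporting how far test compounds block the interaction of VDR with the SRC2-3 coregulator peptide after a 2 h room-temperature incubation.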
# KAT2A inh = GCN5L2 (KAT2A) acetyltransferase inhibition. GCN5L2 HAT assay, ThioGlo1 CoA-SH fluorescence. Potency, µM (top dose mostly 58.9 µM), for inactives: at the top dose activity change, negative = inhibition, hits mostly inhibitors. 0.21% of 390,000 active. AID 504327
# Target sequence (Q92830 whole entry, looked up): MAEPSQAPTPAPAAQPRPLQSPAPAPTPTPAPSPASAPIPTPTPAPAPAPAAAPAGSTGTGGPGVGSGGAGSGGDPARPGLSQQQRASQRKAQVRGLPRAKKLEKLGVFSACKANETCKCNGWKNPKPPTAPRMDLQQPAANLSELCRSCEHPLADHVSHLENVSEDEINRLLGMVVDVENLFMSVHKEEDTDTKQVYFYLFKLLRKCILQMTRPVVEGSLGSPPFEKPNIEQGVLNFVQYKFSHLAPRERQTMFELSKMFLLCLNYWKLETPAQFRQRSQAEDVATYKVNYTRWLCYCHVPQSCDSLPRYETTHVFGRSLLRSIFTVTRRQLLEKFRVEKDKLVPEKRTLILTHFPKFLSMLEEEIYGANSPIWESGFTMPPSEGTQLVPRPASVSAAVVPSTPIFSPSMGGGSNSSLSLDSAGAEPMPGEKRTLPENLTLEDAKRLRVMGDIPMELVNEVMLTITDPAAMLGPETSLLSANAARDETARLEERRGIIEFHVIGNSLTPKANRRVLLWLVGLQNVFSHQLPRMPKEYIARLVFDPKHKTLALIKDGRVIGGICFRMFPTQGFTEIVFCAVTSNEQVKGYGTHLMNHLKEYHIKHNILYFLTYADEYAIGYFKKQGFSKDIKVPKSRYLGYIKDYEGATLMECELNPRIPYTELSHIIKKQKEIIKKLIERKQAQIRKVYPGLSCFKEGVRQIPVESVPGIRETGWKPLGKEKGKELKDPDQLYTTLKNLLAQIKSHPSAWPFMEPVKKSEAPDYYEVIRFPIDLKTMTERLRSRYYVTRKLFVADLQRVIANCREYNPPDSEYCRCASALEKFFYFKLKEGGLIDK
#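 ThioGlo1-coupled HAT assay: 20nM GCN5L2, 70uM acetyl-CoA, 75uM H3(1-25) peptide, pH 7.5. Fluorescence read at 340/540nm at start and after 20 min at room temperature.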
# ALOX12 inh = ALOX12 (human) lipoxygenase inhibition. purified 12hLO, xylenol orange hydroperoxide absorbance. Potency, µM (series often up to 108 µM), for inactives: at the top dose activity change, negative = inhibition, most hits filed as inhibitors. 1.1% of 580,000 active. AID 1671190
#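 Purified human 12hLO (150 nM final) in 25 mM Hepes, 0.01% Triton X-100, pH 7.0 was preincubated 15 min at room temperature with compound. Then 40 uM arachidonic acid was added, 30 min. Hydroperoxide was read by Fe-XO absorbance ratio 573/405 nm.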
# * = called active by the depositor; i = inactive; ? = inconclusive; / = no result given; [ ] = dose if it differs, or a comment. An excerpt weighted towards active compounds, which were near 3% of everything screened. Calls come from the whole dose curve; as a rule, active = well fitted curve in the direction sought with a large enough effect; inconclusive = small, poorly fitted or top-dose-only effect, or another doubt; inactive = no such curve, though single readings can be large; an effect the other way counts as inactive or inconclusive. % is set by controls: 0 for no effect and ±100 for the full control effect; potency is the fitted concentration of half-maximal effect.
SMILES,PLK1 PBD inh,VDR inhibitor,KAT2A inh,ALOX12 inh
Cc1ccc(CN(C(=O)COc2ccc(Br)cc2)C2CCS(=O)(=O)C2)o1 (stereo not given),11.9µM*,?,-2.2%,38.8%
CCC(CC)C(=O)Nc1cc(OC)c(OC)cc1C(=O)O,18.9µM*,-14.5%,-0.5%,-2.9%
CCOc1ccc(C(=O)/C=C/c2cc(OC)c(OC)c(OC)c2)cc1,-2.8%,?,-5.8%,-3.1%
COc1ccc(C(C(=O)Nc2ccc(C(C)C)cc2)N(C)C(=O)c2ccc(=O)[nH]c2)cc1 (stereo not given),26.7µM*,6.0%,-3.3%,?
Cc1ccc(N2C(=O)CC(Sc3ncn[nH]3)C2=O)cc1C (stereo not given),29.9µM*,-1.4%,-16.8%,0.0%
COc1ccc(C(=O)NC(=S)NC(C)C)cc1Br,-0.4%,-6.8%,-9.5%,3.98µM*
Cc1c(N=C2C=CC(=O)c3ccccc32)c(=O)n(-c2ccccc2)n1C,18.9µM*,?,-20.0%,?
Cc1ccc(Cl)cc1NC(=S)NCCCSC1CCCCC1,-10.1%,-0.3%,-15.3%,35.5µM*
COc1cccc(CC(=O)NC2CCN(c3cnn(C)c(=O)c3)CC2)c1,/,/,/,-2.5%
Cc1cc(Br)cn2c(Cc3ccsc3)c(-c3ccco3)nc12,23.8µM*,/,/,?
O=c1oc2ccccc2c(Cl)c1CN1CCCCC1,11.9µM*,3.6%,-0.7%,-11.2%
N#Cc1c(C(F)(F)F)cc(=O)n2c1[nH]c1ccccc12,21.2µM*,-25.4%,-22.5%,2.1%
CCOc1cc(C(=O)NC(=S)Nc2ccc(Cl)c(C(=O)O)c2)cc(OCC)c1OCC,?,11.0%,1.3%,?
O=[N+]([O-])c1ccccc1/C=C/c1ccc2ccccc2n1,26.7µM*,0.4%,0.6%,-2.4%
CCCCC1=CC2=CC(=O)C(C)(OC(=O)c3cccs3)C(=O)C2=CO1 (stereo not given),-28.3%,-12.9%,/,28.2µM*
O=C(CN1CCC2(CC1)OCCO2)Nc1cc(Cl)ccc1Cl,/,/,/,10.8%
CCNC(=S)N(CCc1c(C)[nH]c2ccc(F)cc12)Cc1cccnc1,18.9µM*,-28.6%,0.0%,0.0%
Cc1noc(C)c1S(=O)(=O)Nc1c(NC2CCCCC2)c2ccccc2oc1=O,/,/,/,-17.0%
Cc1ccc(NC(=S)NCCSc2ccc(Cl)cc2)c(C)c1,-5.9%,-11.7%,-18.7%,?
NS(=O)(=O)c1cc(C(=O)OCC(=O)c2ccc3c(c2)OCCO3)ccc1Cl,29.9µM*,-18.9%,-25.4%,-6.5%
O=C(c1ccccc1)N1CCc2ccccc21,-5.4%,13.2%,0.2%,0.0%
FC(F)(F)c1ccccc1-c1nc(Nc2ccncc2)c2ccccc2n1,/,2.8%,-24.1%,?
CCN(CC)CCC(=O)N1c2ccccc2Sc2ccc(NC(=O)OC)cc21,-0.7%,-0.2%,-6.5%,28.2µM*
COCc1ccc(C(=O)NC(C)c2ccc(F)cc2F)cc1 (stereo not given),/,/,/,-21.1%
CCCCCc1c2c(cc(O)c1C(=O)O)OC(=O)c1c(cc(OC)cc1C(=O)CCCC)O2,26.7µM*,79.4µM*,?,/
SMILES,PLK1 PBD inh,VDR inhibitor,KAT2A inh,ALOX12 inh
C(=C1/CCCC2=C1Nc1ncnn1C2c1ccccc1)/c1ccccc1 (stereo not given),/,/,0.1%,/
COc1ccccc1Nc1n[nH]c(=S)s1,21.2µM*,?,6.31µM*,14.1µM*
CSc1nc2c(c(=O)[nH]1)CCCC2,4.7%,13.8%,2.3%,-9.3%
O=C(Nc1ccc(N2CCOCC2)nc1N1CCOCC1)c1cccc(C(F)(F)F)c1,4.8%,-21.0%,-8.4%,-28.9%
O=C(COc1ccc2ccc(=O)oc2c1)NCc1cccs1,/,/,/,25.0%
Cc1nnc(NC(=O)C2c3ccccc3Oc3ccccc32)s1,21.2µM*,?,0.1%,?
O=C(CSc1ccc(Cl)cc1)N/N=C/c1ccc([N+](=O)[O-])o1,-23.7%,-0.2%,-12.1%,39.8µM*
Cn1nccc1-c1nccc2c(=O)cc(N3CCOCC3)oc12,/,/,/,16.2%[176 µM]
Cc1ccoc1C(=O)N1CCCCC1C(=O)O (stereo not given),15µM*,?,-1.1%,-6.3%
Cc1[nH]c2ccccc2c1/C=N/NC(N)=S,-9.1%,-3.5%,-7.4%,10.9%
O=C(O)CCN1C(=O)/C(=C\c2ccc(-c3nc4ccccc4s3)o2)SC1=S,8.44µM*,-9.2%,-0.2%,/
Cc1ccc(NCCC(=O)c2cccc([N+](=O)[O-])c2)cc1,?,-28.6%,-5.5%,?
CCCc1cc(=O)oc2c3c(c(Cl)cc12)OCN(CCCO)C3,/,/,12.6µM*,/
COc1cccc(Nc2n[nH]c(=S)s2)c1,23.8µM*,?,4.1%,44.7µM*
Cc1ccc(C(=O)N/C(=C/c2ccccc2F)C(=O)NCCCn2ccnc2)cc1,26.7µM*,-9.1%,-23.5%,-0.6%
CC1CCCC=CC2CC(OC(=O)CN(C)C)CC2C(O)C=CC(=O)O1 (stereo not given),-5.1%,-8.2%,/,-6.7%
CSc1ccc(C(=S)N2CCN(CCO)CC2)cc1,26.7µM*,-16.6%,-5.9%,-27.3%
COc1ccc(CNc2nc(-c3ccco3)nn2S(=O)(=O)c2ccc(C)cc2)cc1OC,/,/,/,-20.8%
O=S(=O)(O)c1cccc2cccnc12,/,-16.9%,/,/
NC(=O)C(NC(=O)NCC(F)(F)F)C(N)=O,/,/,/,23.9%
COc1ccc(-n2c(Cc3cccn3C)nnc2SCC(=O)Nc2nccs2)cc1,-0.4%,5.3%,0.4%,i
CN(C(=O)CC1C(=O)NCCN1Cc1cccc(F)c1F)C1CCOCC1 (stereo not given),-11.9%,0.3%,-20.1%,7.08µM*
COc1ccc(NC(=O)c2ccccc2SCc2ccc(C#N)cc2)cc1OC,/,/,/,35.5µM*
CCOc1ccc(C2N(c3cc(C)on3)C(=O)C3CCCN32)cc1OC (stereo not given),26.7µM*,-26.6%,0.6%,-3.6%
Cc1cc(Cl)ccc1-c1ccccc1CN,/,/,/,8.2%[12.5 µM]
SMILES,PLK1 PBD inh,VDR inhibitor,KAT2A inh,ALOX12 inh
O=C(Nc1ccc(C(=O)N(Cc2ccccc2)C2CC2)cc1)c1cccs1,/,/,/,10.5%
Cc1c(CC(=O)NCCc2ccccc2)c(=O)oc2cc(O)c(Cl)cc12,/,/,/,1.1%
COC(=O)c1cc(-c2cccc(OC)c2)nc2ccccc12,/,/,/,0.4%
O=C(CCCC(=O)N1CCc2ccccc21)N1CCc2ccccc21,-13.9%,2.7%,-8.2%,-5.4%
O=C(Nc1cccc(Cl)c1)N1CCCC1,5.97µM*,17.8µM*,1.1%,2.8%
Cc1ccccc1NC(=O)C(=O)NCC(c1ccc2c(c1)OCO2)N1CCN(C)CC1 (stereo not given),/,/,/,76.4%
COc1cc(C2C3CN(C)CC=C3C(C#N)=C(N)C2(C#N)C#N)ccc1OC(C)C (stereo not given),?,4.5%,-4.9%,-21.5%
